“And” between values parts separate entries of the source, which are not always exact repeats. Equal entries are not always repeated. Among all 5,500 compounds or so, about 2,000 (36%) were called active. Another 18% or so got no clear call; they are omitted. Cut-off read from the data, not from the text of the source: active = normalized growth mostly below about 0.91 (no sharp cut-off); inconclusive = no clear call, values can overlap the other calls; inactive = mostly above about 0.92. The list shows a part of the results.
Experiment: chemical genetic growth profiling, strain panel (AID 1159580);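 note: tested at 20 µM; growth read once vehicle control cultures reached saturation at 30 °C; 1 = growth at the plate median or of vehicle wells; lower values mean less growth of the strain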
Details: S. cerevisiae deletion strains, growth OD

Measured: normalized growth

CCOc1ccc(Cc2nccc3cc(OCC)c(OCC)cc23)cc1OCC
inactive: locus YAL013W, strain DEP1, hits give low values 0.976 | locus YAL021C, strain ccr4, hits give low values 0.946 | locus YAL026C, strain drs2, hits give low values 0.974 | locus YAL030W, strain snc1, hits give low values 0.99 | locus YBL061C, strain skt5, hits give low values 0.968 | locus YBR009C, strain hhf1, hits give low values 0.975 | locus YBR021W, strain FUR4, hits give low values 0.961 | locus YBR023C, strain chs3, hits give low values 0.974 | locus YBR171W, strain sec66, hits give low values 0.965 | locus YBR229C, strain ROT2, hits give low values 0.969 | locus YBR231C, strain swc5, hits give low values 0.998 | locus YBR279W, strain paf1, hits give low values 0.989 | locus YCL011C, strain gbp2, hits give low values 0.993 | locus YCL016C, strain dcc1, hits give low values 0.981 | locus YCL029C, strain bik1, hits give low values 0.952 | locus YCL069W, strain vba3, hits give low values 0.99 | locus YCR088W, strain abp1, hits give low values 0.969 | locus YDL005C, strain med2, hits give low values 0.989 | locus YDL035C, strain GPR1, hits give low values 0.956 | locus YDL040C, strain nat1, hits give low values 0.976 | locus YDL074C, strain BRE1, hits give low values 0.855 | locus YDL101C, strain DUN1, hits give low values 0.956 | locus YDL134C, strain PPH21, hits give low values 0.939 | locus YDL185W, strain tfp1, hits give low values 0.994 | locus YDL192W, strain arf1, hits give low values 0.958 | locus YDR001C, strain nth1, hits give low values 0.977 | locus YDR069C, strain doa4, hits give low values 0.982 | locus YDR101C, strain arx1, hits give low values 0.967 | locus YDR137W, strain rgp1, hits give low values 0.89 | locus YDR150W, strain NUM1, hits give low values 0.994 | locus YDR159W, strain sac3, hits give low values 0.892 | locus YDR162C, strain NBP2, hits give low values 0.945 | locus YDR195W, strain ref2 1.05 | locus YDR297W, strain sur2, hits give low values 0.976 | locus YDR318W, strain mcm21, hits give low values 0.931 | locus YDR334W, strain swr1, hits give low values 0.974 | locus YDR335W, strain msn5, hits give low values 0.985 | locus YDR388W, hits give low values 0.954 | locus YDR392W, strain spt3, hits give low values 0.866 | locus YDR502C, strain sam2, hits give low values 0.96 | locus YEL003W, strain gim4, hits give low values 0.963 | locus YEL037C, strain rad23, hits give low values 0.956 | locus YEL061C, strain CIN8 (second series), hits give low values 0.959 | locus YEL061C, strain CIN8, hits give low values 0.986 | locus YER015W, strain faa2, hits give low values 0.965 | locus YER016W, strain bim1, hits give low values 0.962 | locus YER110C, hits give low values 0.968 | locus YER111C, strain swi4, hits give low values 0.972 | locus YER155C, strain BEM2 (second series), hits give low values 0.913 | locus YER155C, strain BEM2, hits give low values 0.99 | locus YER167W, strain BCK2, hits give low values 0.956 | locus YFR010W, strain ubp6, hits give low values 0.97 | locus YGL078C, strain dbp3, hits give low values 0.985 | locus YGL086W, strain mad1, hits give low values 0.962 | locus YGL167C, strain pmr1, hits give low values 0.969 | locus YGL173C, strain kem1, hits give low values 0.966 | locus YGL227W, strain vid30, hits give low values 0.998 | locus YGL240W, strain doc1, hits give low values 0.962 | locus YGL248W, strain PDE1, hits give low values 0.944 | locus YGL253W, strain hxk2, hits give low values 0.986 | locus YGR078C, strain PAC10, hits give low values 0.899 | locus YGR135W, strain pre9, hits give low values 0.92 | locus YGR229C, strain SMI1, hits give low values 0.91 | locus YGR252W, strain gcn5, hits give low values 0.776 | locus YHR013C, strain ard1, hits give low values 0.955 | locus YHR027C, strain rpn1, hits give low values 0.983 | locus YHR030C, strain SLT2, hits give low values 0.977 and 0.969 | locus YHR079C, strain IRE1 (second series), hits give low values 0.954 | locus YHR079C, strain IRE1, hits give low values 0.939 | locus YHR094C, strain hxt1, hits give low values 0.977 | locus YHR129C, strain ARP1, hits give low values 0.978 | locus YHR142W, strain chs7, hits give low values 0.923 | locus YHR200W, strain rpn10, hits give low values 0.948 | locus YIL066C, strain RNR3, hits give low values 0.935 | locus YIL073C, strain SPO22, hits give low values 0.962 | locus YIL125W, strain kgd1, hits give low values 0.978 | locus YIR030C, strain dcg1, hits give low values 0.971 | locus YJL092W, strain hpr5, hits give low values 0.99 | locus YJL095W, strain BCK1 (second series), hits give low values 0.968 | locus YJL095W, strain BCK1, hits give low values 0.882 and 0.963 | locus YJL115W, strain asf1, hits give low values 0.995 | locus YJL129C, strain trk1, hits give low values 0.896 | locus YJL134W, strain LCB3, hits give low values 0.985 | locus YJL154C, strain vps35, hits give low values 0.973 | locus YJL164C, strain tpk1, hits give low values 0.973 | locus YJL166W, strain qcr8, hits give low values 0.967 | locus YJL168C, strain set2, hits give low values 0.973 | locus YJL187C, strain SWE1 (second series), hits give low values 0.912 | locus YJR043C, strain POL32, hits give low values 0.943 | locus YJR066W, strain TOR1, hits give low values 0.9

Reference: PubChem BioAssay AID1159580 (chemical genetic matrix, 2015)
